The panel holds about 83,000 compounds, 20% with a hit somewhere; the sample as a whole holds those more often.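 How to read the values: 0–100, growth inhibition (40 = 60% inhibited); 0, no net growth; -100 to 0, cell death (-40 = 40% of starting cells died; -100 = all dead).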 Values without a mark were called inactive. Activity calls are given as the source filed them. The calls were made as follows: active = growth percent below 10; inactive = the rest.

Test systems include NCI-H23 lung; NCI-H226 lung; NCI-H322M lung; HOP-62 NSCLC; NCI-H460 lung; HOP-92 NSCLC; NCI-H522 lung; A549/ATCC NSCLC; 786-0 renal; COLO 205 colon; DU-145 prostate; K-562 leukemia; MALME-3M melanoma; MDA-MB-231 breast; SF-268 CNS; SF-295 CNS; SF-539 CNS; UACC-257 melanoma; M14 melanoma.
Assay in all cases: NCI-60 one-dose screen, 48 h (100 = growth as untreated, 0 = no growth, -100 = all killed)
Details in all cases: 10 µM unless noted

`CC(C)[N+](C)(CCOC(COc1ccccc1)COc1ccccc1)C(C)C`: the growth in the experiment on NCI-H23 lung was 84.1%; in the experiment on NCI-H226 lung it was 91.2%; in the experiment on NCI-H322M lung, 101%; with HOP-62 NSCLC, 98.6%; with NCI-H460 lung, 106%; in the experiment with HOP-92 NSCLC, 72.2%. Moreover, the growth was 68% with NCI-H522 lung; 92.5% with A549/ATCC NSCLC; 102% in the experiment on 786-0 renal; 67.9% in the experiment with COLO 205 colon; 106% in the experiment on DU-145 prostate; 53% in the experiment with K-562 leukemia. Also, the growth was 105% in the experiment on MALME-3M melanoma; 98% with MDA-MB-231 breast; 94.5% with SF-268 CNS; 98.9% in the experiment with SF-295 CNS; 100% in the experiment on SF-539 CNS; 78.7% in the experiment with UACC-257 melanoma. In addition, the growth with M14 melanoma is 100%.

For `Clc1cc(Cl)cc(N2N=C(c3cccc(Nc4ccncc4)c3)CC2c2ccc3c(c2)OCO3)c1` (stereo not given), the growth with NCI-H23 lung was 80.1%; in the experiment with NCI-H226 lung, 83.9%; in the experiment on NCI-H322M lung, 68.3%; in the experiment on HOP-62 NSCLC it was -31.2% (active); in the experiment with NCI-H460 lung, -90.2% (active); in the experiment on HOP-92 NSCLC, 57.9%. Besides, the growth in the experiment with NCI-H522 lung was -5.89% (active); in the experiment with A549/ATCC NSCLC, 15.2%; in the experiment on 786-0 renal, 91.7%; in the experiment with COLO 205 colon, -47.5% (active); in the experiment with DU-145 prostate, 28.9%; in the experiment with K-562 leukemia, 3.33% (active). The growth with MALME-3M melanoma is -40.2% (active); in the experiment on MDA-MB-231 breast, 33.1%; in the experiment on SF-268 CNS, 72.1%; with SF-295 CNS, 40.7%; with SF-539 CNS, 83.3%; in the experiment on UACC-257 melanoma, 51.2%. Besides, in the experiment with M14 melanoma, the growth was 85.3%.

Turning to `O=C(Nc1ccc2ncnc(Nc3ccc(Oc4cccc(F)c4)c(Cl)c3)c2c1)c1ccc(CN2CCOCC2)cc1`, the growth in the experiment with NCI-H23 lung was 20.1%; in the experiment on NCI-H226 lung, 52%; in the experiment on NCI-H322M lung, 60.7%; in the experiment with HOP-62 NSCLC it was 17.9%; in the experiment with NCI-H460 lung it was 38.8%; in the experiment on HOP-92 NSCLC, 53.9%. Besides, the growth is 6.89% (active) in the experiment on NCI-H522 lung; 33.6% in the experiment on A549/ATCC NSCLC; 42.2% with 786-0 renal; 40.1% in the experiment with COLO 205 colon; 39.6% in the experiment with DU-145 prostate; 8.98% (active) in the experiment with K-562 leukemia. The growth is 38.9% in the experiment with MALME-3M melanoma; 46.1% with MDA-MB-231 breast; 49% in the experiment on SF-268 CNS; 27.3% with SF-295 CNS; 53.2% in the experiment on SF-539 CNS; 53.1% in the experiment on UACC-257 melanoma. In addition, in the experiment on M14 melanoma, the growth was 14.7%.

On to `O=S(=O)(NCCNc1nccc(-c2c(-c3ccc(F)c(O)c3)nc3sccn23)n1)c1ccccc1`, for which the growth was 72.2% in the experiment on NCI-H23 lung; 99.8% in the experiment with NCI-H226 lung; 96.1% in the experiment on NCI-H322M lung; 98.9% with HOP-62 NSCLC; 75.3% with NCI-H460 lung; 63.9% with HOP-92 NSCLC. The growth in the experiment with NCI-H522 lung is 59.3%; with A549/ATCC NSCLC, 81.8%; in the experiment on 786-0 renal it was 113%; with COLO 205 colon, 33.9%; in the experiment on DU-145 prostate, 77.5%; with K-562 leukemia, 37.2%. Besides, the growth in the experiment on MALME-3M melanoma was 1.46% (active); in the experiment on MDA-MB-231 breast it was 51.6%; in the experiment with SF-268 CNS it was 84.5%; in the experiment with SF-295 CNS it was 110%; in the experiment on SF-539 CNS, 94.3%; in the experiment with UACC-257 melanoma, 16.2%. Also, the growth with M14 melanoma is 14.5%.

As to `CS(=O)(=O)Nc1cc(-c2ccc3ncnc(Nc4ccc5[nH]ncc5c4)c3c2)cnc1Cl`, the growth is 86% in the experiment with NCI-H23 lung; 75% in the experiment with NCI-H226 lung; 74.1% in the experiment with NCI-H322M lung; 55.2% in the experiment with HOP-62 NSCLC; 94.1% in the experiment on NCI-H460 lung; 0.913% (active) with HOP-92 NSCLC. The growth with NCI-H522 lung is 60.6%; in the experiment on A549/ATCC NSCLC it was 91.8%; with 786-0 renal it was 79.6%; with COLO 205 colon it was 81.7%; with DU-145 prostate, 82.4%; in the experiment with K-562 leukemia it was 90.1%. Also, the growth with MALME-3M melanoma is 60.9%; in the experiment on MDA-MB-231 breast, 79.5%; with SF-268 CNS, 53.8%; in the experiment with SF-295 CNS, 88%; in the experiment on SF-539 CNS, 67.7%; in the experiment with UACC-257 melanoma it was 35.4%.

As for `CC[C@@]12C=CCN3CC[C@]4(c5cc(NC(=O)COc6cc(OCC(=O)Nc7cc8c(cc7OC)N(C)[C@H]7[C@@](O)(C(=O)OC)[C@H](OC(C)=O)[C@]9(CC)C=CCN%10CC[C@]87[C@@H]%109)cc7oc(-c8ccccc8)cc(=O)c67)c(OC)cc5N(C)[C@@H]4[C@](O)(C(=O)OC)[C@H]1OC(C)=O)[C@H]32`, the growth in the experiment on NCI-H23 lung is 0.327% (active); with NCI-H226 lung, 23.7%; with NCI-H322M lung, 45.9%; with HOP-62 NSCLC, 17.3%; with NCI-H460 lung, 0.985% (active); in the experiment on HOP-92 NSCLC, 33.9%. In addition, the growth was -27.7% (active) with NCI-H522 lung; 51.7% in the experiment on A549/ATCC NSCLC; 41.4% with 786-0 renal; 40.2% with COLO 205 colon; 30.3% in the experiment with DU-145 prostate; 45.6% in the experiment with K-562 leukemia. The growth with MALME-3M melanoma is 111%; in the experiment with MDA-MB-231 breast it was 4.69% (active); with SF-268 CNS it was -1.19% (active); with SF-295 CNS, 71.3%; in the experiment on SF-539 CNS, 89.3%; with UACC-257 melanoma, 103%. Also, in the experiment with M14 melanoma, the growth is 50.4%.

Regarding `COc1ccc(C(=O)c2cc3c(N)c(C(=O)Nc4cccc(Cl)c4)sc3nc2C)cc1`, the growth in the experiment on NCI-H23 lung is 35.1%; in the experiment with NCI-H226 lung it was 61.9%; in the experiment with NCI-H322M lung it was 57.2%; in the experiment with HOP-62 NSCLC it was 44.9%; in the experiment on NCI-H460 lung it was 13.1%; in the experiment with HOP-92 NSCLC, 86.9%. Besides, the growth was -4.67% (active) with NCI-H522 lung; 32.3% in the experiment with A549/ATCC NSCLC; 51.6% with 786-0 renal; -1.48% (active) in the experiment on COLO 205 colon; 18% in the experiment on DU-145 prostate; 6.91% (active) in the experiment on K-562 leukemia. Also, the growth in the experiment with MALME-3M melanoma was 51.2%; with MDA-MB-231 breast, 28.4%; in the experiment with SF-268 CNS, 44.7%; in the experiment with SF-295 CNS it was 31.3%; in the experiment on SF-539 CNS, -15.5% (active); with UACC-257 melanoma, 71.4%. Besides, the growth in the experiment with M14 melanoma was 17.9%.

Turning to `O=C(N/N=C/c1ccncc1)c1ccccc1Nc1cccc(C(F)(F)F)c1`, the growth was 95.5% with NCI-H23 lung; 66.3% in the experiment with NCI-H226 lung; 88.5% with NCI-H322M lung; 97.6% in the experiment on HOP-62 NSCLC; 103% in the experiment on NCI-H460 lung; 47.3% with HOP-92 NSCLC. For the same compound, the growth with NCI-H522 lung is 82%; in the experiment with A549/ATCC NSCLC it was 55.6%; in the experiment on 786-0 renal, 86.7%; in the experiment with COLO 205 colon, 107%; with DU-145 prostate it was 69.2%; in the experiment on K-562 leukemia, 77.7%. Moreover, the growth with MALME-3M melanoma is 92.8%; in the experiment with MDA-MB-231 breast, 79.8%; in the experiment with SF-268 CNS, 69.5%; in the experiment on SF-295 CNS it was 94.5%; with SF-539 CNS, 112%; in the experiment with UACC-257 melanoma, 62.9%.

These data come from PubChem BioAssay (NCI).
